Assay outcomes: PubChem, National Center for Advancing Translational Sciences (NCATS)
G9a inh – blocks human histone lysine methyltransferase G9a; G9a H3K9 monomethylation, AlphaScreen, 2 h; 350,000 compounds, 8.8% hits; Q96KQ7; AID 504332; Potency, µM (top dose mostly 102 µM), without a hit: top-dose activity, negative = inhibition, most hits filed as inhibitors; also: % is scaled to controls: 0 for no effect and ±100 for the full control effect; nearly all actives have a fitted effect of over 75% in size
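G9a (20 nM) preincubated 15 min RT with compounds, then 500 nM biotinylated H3K9 peptide and 20 uM SAM added; 2 h RT reaction. Monomethyl-H3K9 product detected by AlphaScreen with anti-H3K9me1 antibody, streptavidin donor and anti-rabbit IgG acceptor beads.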
BAZ2B inh – BAZ2B (human) inhibition | AlphaScreen BAZ2B-H3K14Ac peptide displacement | Potency, µM (titrated, usually from 114 µM), inactives show at the highest dose activity change, negative = inhibition, usual class: inhibitors | 360,000 compounds, 4.4% hits; also: % is scaled to controls: 0 for no effect and ±100 for the full control effect; nearly all actives have a fitted effect of over 60% in size
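Protein-peptide AlphaScreen: BAZ2B 50 nM, b-H3K14Ac 50 nM, 1x PBS pH 7.4 + 0.01% Tween-20. Preincubation 30 min RT; cpd 30 min RT (top 110 uM); beads 20 min RT, light-protected.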
HP1b binding inh – inhibitors of HP1-beta chromodomain binding to methylated histone tails | P83916 | AlphaScreen HP1-beta / biotin-H3K9me3 peptide binding | Potency, µM (series often up to 114 µM), for inactives: at the top dose activity change, negative = inhibition, most hits filed as inhibitors | 390,000 compounds, 0.56% hits | AID 540317; also: nearly all actives have a fitted effect of over 70% in size
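AlphaScreen: HP1-beta (50 nM) preformed 30 min with biotin-H3(1-18)K9me3 peptide (50 nM) in PBS pH 7.4, 0.01% Tween-20. Compound added for 30 min at RT, then streptavidin donor/nickel chelate acceptor beads (10 ug/mL) for 30 min.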
TDP1 inh – inhibitors of human tyrosyl-DNA phosphodiesterase TDP1; recombinant TDP1, AlphaScreen DNA substrate cleavage; 350,000 compounds, 0.28% hits; Potency, µM (series often up to 130 µM), for inactives: at the highest dose activity change, negative = inhibition, usual class: inhibitors; Q9NUW8; also: % is scaled to controls: 0 for no effect and ±100 for the full control effect; nearly all actives have a fitted effect of over 40% in size
Target sequence (Q9NUW8 whole entry, looked up): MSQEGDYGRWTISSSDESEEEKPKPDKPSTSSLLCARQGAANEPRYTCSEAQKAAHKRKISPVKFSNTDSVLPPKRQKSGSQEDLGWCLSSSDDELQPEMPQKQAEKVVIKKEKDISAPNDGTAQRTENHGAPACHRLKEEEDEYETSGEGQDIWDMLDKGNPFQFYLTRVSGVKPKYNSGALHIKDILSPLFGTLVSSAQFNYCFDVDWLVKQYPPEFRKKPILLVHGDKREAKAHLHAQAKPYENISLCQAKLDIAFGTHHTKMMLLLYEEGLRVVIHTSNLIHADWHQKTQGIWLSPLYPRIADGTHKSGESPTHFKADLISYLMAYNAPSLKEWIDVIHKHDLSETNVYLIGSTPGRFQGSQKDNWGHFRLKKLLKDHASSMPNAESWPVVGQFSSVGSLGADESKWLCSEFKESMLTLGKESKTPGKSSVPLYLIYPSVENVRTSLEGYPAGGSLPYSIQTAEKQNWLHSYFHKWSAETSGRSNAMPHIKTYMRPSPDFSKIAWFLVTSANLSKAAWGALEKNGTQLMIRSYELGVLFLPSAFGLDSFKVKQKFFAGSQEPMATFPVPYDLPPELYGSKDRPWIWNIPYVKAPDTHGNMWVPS
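Enzyme-compound mixtures sat 15 min at room temperature, followed by a 5 min reaction with 15 nM final substrate and 10 min with AlphaScreen beads. Recombinant human Tdp1 was used at 1 nM final.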
Sfp PPTase inh – inhibitors of Bacillus subtilis Sfp phosphopantetheinyl transferase. 310,000 compounds, 3.5% hits. Biochemical Sfp PPTase activity, qHTS. Q9F4F7. Potency, µM, without a hit: largest response in the series, negative = inhibition, hits mostly inhibitors. AID 1490;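 also: the enzyme is Sfp with the accession as filed and its product quenches rhodamine fluorescence; 0% = enzyme reaction without inhibitor and -100% = no enzyme wells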
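Step 1, compound plus 15 nM Sfp-PPTase, 15 min, room temperature. Step 2, add rhodamine-CoA (5 uM) and BHQ-2-YbbR (12.5 uM). Step 3, read 525/598 nm fluorescence at 0 and 30 min.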
JMJD2A Tudor – JMJD2A Tudor domain (human) inhibition. O75164. AlphaScreen JMJD2A-Tudor / H3K4me3 peptide binding. Potency, µM (highest dose often 114 µM), for the others: at the highest dose activity change, negative = inhibition, most hits filed as inhibitors. 390,000 compounds, 4.4% hits; also: % is scaled to controls: 0 for no effect and ±100 for the full control effect; nearly all actives have a fitted effect of over 50% in size
Numbers without * were called inactive; u = inconclusive; x = no result shown; [ ] = another dose, or the depositor's remark. An excerpt weighted towards active compounds, which were near 12% of everything screened. Calls follow the shape of the dose curve; as a rule, active = well fitted curve in the direction sought with a large enough effect; inconclusive = small, poorly fitted or top-dose-only effect, or another doubt; inactive = no such curve, though single readings can be large; an effect the other way counts as inactive or inconclusive. Potency is read from the fitted curve at half-maximal effect.

SMILES | G9a inh | BAZ2B inh | HP1b binding inh | TDP1 inh | Sfp PPTase inh | JMJD2A Tudor
CCOc1cccc2sc(N(CCCN(C)C)C(=O)c3ccc(S(=O)(=O)N(C)c4ccccc4)cc3)nc12 | 56µM* | u | -19% | 8% | u | u
CC(C)c1ccc(/C=N/NC(=O)c2cccc(S(=O)(=O)N3CCOCC3)c2)cc1 | 11% | x | 9% | 3% | -4% | -13%
C=CCNC(=O)COC(=O)c1ccc(Sc2nncn2C)c([N+](=O)[O-])c1 | -3% | -4% | 65% | 5% | 17% | -12%
COc1ccc(-c2cc3c(nn2)-c2ccccc2C3=O)cc1 | -5% | -14% | -8% | 0% | 11% | 22µM*
Cc1nonc1CN(C)C(=O)CC1C(=O)NCCN1Cc1cccc(C(F)(F)F)c1 (centres undefined) | 50µM* | -8% | 44% | -4% | -25% | -16%
O=C(Nc1ccc(N2CCOCC2)cc1)c1ccccc1SCC(=O)N1CCCC1 | 7.1µM* | -7% | 12% | 6% | -10% | -19%
Cc1nn(-c2ccccc2)c(C)c1/C=N/n1c(-c2ccncc2)n[nH]c1=S | 2.2µM* | u | 11% | x | -18% | u
O=C1NNC(c2ccccc2)=N/C1=C\c1ccccc1 | x | -3% | 50% | 10% | 3% | -2%
O=C(Nc1nccs1)c1ncc(Cl)c(Cl)c1Cl | 45µM* | 5% | 28% | x | -6% | -7%
Cc1cn(C)c(CC(=O)N2CCN(c3cccc(Cl)c3)CC2)c1C(=O)O | -34%[59 µM] | -21% | 23% | 0% | x | -3%
O=C(COC(=O)c1ccccn1)Nc1nc(-c2cccc([N+](=O)[O-])c2)cs1 | -7% | 56µM* | -3% | 2% | -13% | -18%
COCCn1c(C)cc(/C=C2/NC(=O)N(c3cccc(Cl)c3)C2=O)c1C | 50µM* | -37% | 8% | 0% | 11% | -24%
COc1cc(OC)cc(C(=O)NC(=S)NCc2ccco2)c1 | 45µM* | -7% | 0% | 4% | -13% | -34%
Cc1cccc(-n2cc(CN3CCN(c4ccccn4)CC3)c(-c3cccc(F)c3)n2)c1 | -3% | -20% | 48% | 3% | 2% | -9%
CC(=O)Nc1ccc(S(=O)(=O)Nc2ccc3c(c2)n(C)c(=O)n3C)c(C)c1 | 14% | 50µM* | -4% | 7% | 9% | -12%
CC(=O)N1CCN(S(=O)(=O)c2cccc(C(=O)Nc3ccccc3N3CCCC3)c2)CC1 | 7%[0.501 µM] | 3% | 34% | 3% | x | -16%
O=C(N/N=C/c1ccncc1)c1ccccn1 | 2µM* | 50µM* | 40% | x | u | 0%
COc1cc(C(=O)Nc2sc3c(c2C#N)CCN(C(C)=O)C3)cc(OC)c1OC | -8%[59 µM] | -3% | 39% | 0% | 13% | -18%
CCCCN1C(=O)CC(Sc2ccccc2C(=O)O)C1=O (centres undefined) | -3%[12.7 µM] | -25% | 46% | 0% | 12% | -18%
O=C(O)c1cccc2c1C(=O)c1ccc(-c3ccc(F)cc3OCc3ccccc3)cc1S2(=O)=O | -13%[0.501 µM] | 79µM* | -2% | x | x | u
Cc1ccc(C)c(S(=O)(=O)NCC(=O)Nc2ccc3c(c2)OCO3)c1 | x | -5% | 16% | 3% | 1% | -8%
C/C(CC(=O)Nc1cc(Cl)ccc1C)=N\NC(=O)C(=O)N1CCCC1 | -36% | 4% | 45% | 5% | 16% | -1%
O=C(c1cc(-c2ccc(Br)cc2)nc2ccccc12)N1CCN(c2ccccc2O)CC1 | 50µM* | -12% | -18% | 2% | x | u
